Experimental data: PubChem BioAssay (NCATS)
Unmarked numbers belong to inactive results. Records with an inconclusive call do not appear. Activity calls are given as the source filed them. Unless noted, the call rests on the fitted dose curve; in most records, active means well fitted curve in the direction sought with a large enough effect; inconclusive means small, poorly fitted or top-dose-only effect, or another doubt; inactive means no such curve, though single readings can be large; an effect the other way counts as inactive or inconclusive.

Molecular target: Cytochrome P450 3A4 (Homo sapiens) (UniProt P08684)
Sequence (P08684 whole entry, looked up): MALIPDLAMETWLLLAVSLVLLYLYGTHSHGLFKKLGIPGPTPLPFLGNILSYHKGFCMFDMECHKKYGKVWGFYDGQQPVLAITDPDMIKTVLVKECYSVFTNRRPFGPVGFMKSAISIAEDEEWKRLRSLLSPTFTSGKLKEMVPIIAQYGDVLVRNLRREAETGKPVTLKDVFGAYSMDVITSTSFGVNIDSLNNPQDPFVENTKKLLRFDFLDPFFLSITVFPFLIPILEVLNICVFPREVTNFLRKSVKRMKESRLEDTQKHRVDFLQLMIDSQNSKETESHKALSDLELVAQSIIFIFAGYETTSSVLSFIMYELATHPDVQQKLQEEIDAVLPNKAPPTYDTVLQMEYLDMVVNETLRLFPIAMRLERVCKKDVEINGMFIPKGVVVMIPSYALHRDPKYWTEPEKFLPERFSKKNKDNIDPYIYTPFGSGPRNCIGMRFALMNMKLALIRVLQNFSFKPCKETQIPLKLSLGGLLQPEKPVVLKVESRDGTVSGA
Test: qHTS Assay for Inhibitors and Substrates of Cytochrome P450 3A4 (AID 884); further: nearly all actives have a fitted effect of over 50% in size; further: potency means the concentration at half of the fitted maximal effect; on activity change, negative = inhibition: on the % scale 0 is the no-effect control and ±100 the full control effect
Conditions: recombinant CYP3A4, Luciferin-PPXE luminescence; series mostly up to 57.1 µM; activity change, negative = inhibition: at the top concentration
Outline: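 20 nM human CYP3A4 with 25 uM Luciferin-PPXE (at KM) in 200 mM KPO4, preincubated 10 min with compound; NADPH regeneration started a 60 min RT reaction. Luciferin detected by luminescence, normalized to 57 uM ketoconazole as full inhibition.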

Structure (SMILES)	Potency	activity change, negative = inhibition
COc1cccc(-c2cc(=O)c3ccccc3o2)c1N	7.94 µM (active)	
NCCS		9.37%
O=C1NC(=O)C(c2ccccc2)(c2ccccc2)N1	inactive	
O=C(O)c1cc(O)c2c(c1)C(=O)c1cccc(O)c1C2=O		-24.3%
O=c1[nH]cnc2c1ncn2[C@H]1CC[C@@H](CO)O1		9.81%
CCCNC(=O)NS(=O)(=O)c1ccc(Cl)cc1		-11.6%
CC(C)OC(=O)C(C)(C)Oc1ccc(C(=O)c2ccc(Cl)cc2)cc1		58.8% [at 25.6 µM]
CC(=O)CCCCn1c(=O)c2c(ncn2C)n(C)c1=O		-17.2%
CC(=O)N[C@@H](CS)C(=O)O		-3.8%
CC(=O)O[C@]1(C(C)=O)CC[C@H]2[C@@H]3C=C(Cl)C4=CC(=O)[C@@H]5C[C@@H]5[C@]4(C)[C@H]3CC[C@@]21C		21.8%
CN(C)CCC(c1ccccc1)c1ccccn1 (configuration not stated)	inactive	
O=C(O)Cc1cccc2ccccc12		-9.84%
CC(=O)c1ccc(S(=O)(=O)NC(=O)NC2CCCCC2)cc1		-1.33%
CCN(CC)C(=O)c1ccc(O)c(OC)c1		6.86%

Molecular target: Cytochrome P450 3A4 (Homo sapiens) (UniProt P08684)
Test: qHTS Assay for Activators of Cytochrome P450 3A4 (AID 885); further: nearly all actives have a fitted effect of over 65% in size
Conditions: recombinant CYP3A4, Luciferin-PPXE luminescence, 60 min; series mostly up to 57.1 µM; activity change, positive = activation: at the top concentration
Outline: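 Steps: enzyme/substrate mix dispensed; compound added, 10 min RT; NADPH regeneration solution added, 60 min RT; luciferin detection buffer stops reaction; 20 min later luminescence measured.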

Structure (SMILES)	activity change, positive = activation [%]	outcome
COc1cccc(-c2cc(=O)c3ccccc3o2)c1N	-63.6	
O=c1c(O)c(-c2ccc(O)cc2)oc2cc(O)cc(O)c12	-62.6	
O=C(O)c1cc(O)c2c(c1)C(=O)c1cccc(O)c1C2=O	-34.8	
CCCNC(=O)NS(=O)(=O)c1ccc(Cl)cc1	-38.3	
O=c1c(-c2ccc(O)cc2)coc2cc(O)ccc12	-57.2	
O=c1cc(-c2ccc(O)cc2)oc2cc(O)cc(O)c12		inactive

Molecular target: Cytochrome P450 2D6 (Homo sapiens) (UniProt P10635)
Sequence (P10635 whole entry, looked up): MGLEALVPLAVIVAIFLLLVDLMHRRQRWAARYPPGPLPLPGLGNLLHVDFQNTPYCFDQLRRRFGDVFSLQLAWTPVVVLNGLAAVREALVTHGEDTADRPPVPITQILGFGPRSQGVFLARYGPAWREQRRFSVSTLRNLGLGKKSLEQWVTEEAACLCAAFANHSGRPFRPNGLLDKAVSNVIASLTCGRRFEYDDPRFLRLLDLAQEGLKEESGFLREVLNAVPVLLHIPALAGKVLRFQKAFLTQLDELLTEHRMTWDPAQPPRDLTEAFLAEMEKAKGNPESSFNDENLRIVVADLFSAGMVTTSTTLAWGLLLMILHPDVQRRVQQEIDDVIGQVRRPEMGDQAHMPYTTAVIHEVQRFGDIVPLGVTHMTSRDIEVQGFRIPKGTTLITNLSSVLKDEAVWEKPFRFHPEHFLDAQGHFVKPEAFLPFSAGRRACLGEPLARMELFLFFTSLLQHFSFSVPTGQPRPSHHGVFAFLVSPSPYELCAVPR
Test: qHTS Assay for Inhibitors and Substrates of Cytochrome P450 2D6 (AID 891); further: nearly all actives have a fitted effect of over 60% in size; further: potency means the concentration at half of the fitted maximal effect;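 on activity change, negative = inhibition: luciferin methyl ether substrate demethylated by CYP2D6 with NADPH regeneration; on the % scale 0 is the no-effect control and ±100 the full control effect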
Conditions: recombinant CYP2D6, luciferin-ME EGE luminescence; series mostly up to 57.1 µM; activity change, negative = inhibition: at the top concentration
Outline: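 Human CYP2D6 (5 nM) with 30 uM Luciferin-ME EGE (at Km) in 100 mM KPO4, compound preincubated 10 min, then NADPH regeneration system for 60 min at room temperature. Luciferin read by luminescence; normalized to 1.43 uM quinidine.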

Structure (SMILES)	Potency	activity change, negative = inhibition [%]
O=c1c(O)c(-c2ccc(O)cc2)oc2cc(O)cc(O)c12	15.8 µM (active)	
CCCNC(=O)NS(=O)(=O)c1ccc(Cl)cc1		-7.93
CC(C)OC(=O)C(C)(C)Oc1ccc(C(=O)c2ccc(Cl)cc2)cc1		-8.68
O=c1c(-c2ccc(O)cc2)coc2cc(O)ccc12		-8.21
CCCCC1C(=O)N(c2ccccc2)N(c2ccccc2)C1=O		16.4
CC(=O)CCCCn1c(=O)c2c(ncn2C)n(C)c1=O		5.43
CC(=O)c1ccc(S(=O)(=O)NC(=O)NC2CCCCC2)cc1		6.45
CCN(CC)C(=O)c1ccc(O)c(OC)c1		-5.95

System: not listed separately
Test: qHTS Assay for Identification of Small Molecule Antagonists for NFkB Signaling Pathway (AID 895; active means well fitted inhibition curve with a large enough effect in the signal ratio, with a control signal flat, not every such curve was filed as active; the % refers to the signal ratio; further: potency means the concentration at half of the fitted maximal effect; on activity change, negative = inhibition: on the % scale 0 is the no-effect control and ±100 the full control effect)
Conditions: NFkB beta-lactamase reporter cells, FRET ratio 460/530, stimulated with 10 pM TNF alpha; series mostly up to 38.3 µM; activity change, negative = inhibition: at the top concentration
Outline: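 ME-180 NFkB-bla cells (beta-lactamase under NFkB response element), plated overnight, treated with compound then 10 pM TNF alpha (about EC50) for 5 hrs at 37 C. LiveBLAzer FRET read at 460/530 nm emission, 405 nm excitation.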

Structure (SMILES)	activity change, negative = inhibition [%]	Potency
COc1cccc(-c2cc(=O)c3ccccc3o2)c1N	23.9	
NCCS	-11.3	
CC1=C(/C=C/C(C)=C/C=C/C(C)=C/C(=O)Nc2ccc(O)cc2)C(C)(C)CCC1		6.31 µM (active)
CC(=O)c1ccc(S(=O)(=O)NC(=O)NC2CCCCC2)cc1	4.24	
